Screens deposited in PubChem by National Center for Advancing Translational Sciences (NCATS).
A selection: hits, their analogues and other compounds. The true share with any hit is near 19%.
TDP1 cell noCPT: qHTS for Inhibitors of human tyrosyl-DNA phosphodiesterase 1 (TDP1): qHTS in cells in absence of CPT. DT40 Tdp1-/- hTDP1 cells, no CPT, ATP luminescence, 48 h. 420,000 tested, 15% active. Potency, µM (series often up to 46.2 µM), inactives show at the top dose activity change, negative = growth inhibition, most hits filed as inhibitors; note: nearly all actives have a fitted effect of over 55% in size
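Readout: luminescence from CellTiter-Glo after 30 min in the dark at RT. Cells: DT40 Tdp1-/- with stable hTDP1, 400/well. Exposure: compounds alone, ≥48 hr, 37 °C.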
KB-V1 MDR tox: KB-V1 MDR subline cytotoxicity; 400,000 tested, 3.4% active; AID 1347076; KB-V1 MDR cells viability, CellTiter-Glo, 72 h; Potency, µM (titrated, usually from 46.1 µM), actives largely listed as cytotoxic; note: nearly all actives have a fitted effect of over 60% in size
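Drug-selected KB-V1 cells, grown in DMEM lacking phenol red with 10% FBS, receive compound titrations; after three days at 37 degrees C, surviving cell ATP is quantified by CellTiter-Glo luminescence and responses normalized and curve-fitted.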
KB-3-1 tox: kills parental KB-3-1 adenocarcinoma cells. AID 1347075. Potency, µM (highest dose often 46.1 µM), actives largely listed as cytotoxic. 400,000 tested, 1.4% active. KB-3-1 viability, CellTiter-Glo ATP luminescence, 72 h; note: nearly all actives have a fitted effect of over 60% in size
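72 h, 37 °C compound treatment of KB-3-1 parental cells; CellTiter-Glo added, 10 min, luminescence read. Data corrected against DMSO-only plates and normalized before curve fitting.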
HT1080 IDH1KD tx: HT-1080 IDH1 knockdown cell toxicity (counter line); 360,000 tested, 2% active; Potency, µM (series often up to 46.1 µM), without a hit: top-dose activity, negative = toxicity, most hits filed as cytotoxic; HT-1080 IDH1 knockdown viability, ATP luminescence, 48 h; AID 686971;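 note: 0% = DMSO wells and -100% = cell-free medium wells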
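HT-1080-IDH1KD cells (IDH1 knocked down), 750/well in RPMI with 5% FBS, treated with compound 48 h at 37 degrees C. Viability by CellTiter-Glo luminescence, normalised to DMSO and no-cell wells; concentration-response curves classed.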
HT1080-NT tox: kills 2HG-producing HT-1080-NT fibrosarcoma cells; HT-1080-NT fibrosarcoma viability, CellTiter-Glo ATP luminescence, 48 h; Potency, µM (series often up to 46.1 µM), for the others: at the top dose activity, negative = less viability, hits mostly cytotoxic; 360,000 tested, 1.6% active; AID 686970;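 note: NT is the 2HG producing partner of a matched IDH1 knockdown line; 0% = DMSO-treated cells and -100% = media-only wells without cells; nearly all actives have a fitted effect of over 55% in size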
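HT-1080-NT fibrosarcoma cells (2HG-overproducing), 750 cells/well in RPMI with 5% FBS, dosed after 2 h and incubated 48 h at 37C. CellTiter-Glo luminescence normalized to DMSO and no-cell wells; concentration-response curves fitted and classed.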
DT40 TDP1 CPT: growth inhibition of DT40 Tdp1-/-;hTDP1 cells with camptothecin (screen for TDP1 inhibitors); chicken DT40 Tdp1-/-;hTDP1 cells + 20 nM CPT, ATP luminescence, 48 h; Potency, µM (doses to about 46.2 µM), for inactives: top-dose activity change, negative = growth inhibition, actives largely listed as inhibitors; 420,000 tested, 12% active; note: nearly all actives have a fitted effect of over 55% in size
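Chicken DT40 Tdp1-/- cells stably complemented with human TDP1 were seeded at 400 cells/well in medium containing 20 nM camptothecin, exposed to pin-transferred compounds, and grown at 37 °C for at least 48 hr. Viability was read as ATP luminescence.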
* = called active by the depositor; [ ] = remark or other dose. Calls come from the whole dose curve; as a rule, active = well fitted curve in the direction sought with a large enough effect; inconclusive = small, poorly fitted or top-dose-only effect, or another doubt; inactive = no such curve, though single readings can be large; an effect the other way counts as inactive or inconclusive. Unless noted, % is set by controls: 0 for no effect and ±100 for the full control effect; potency is the fitted concentration of half-maximal effect.

How did O=[N+]([O-])c1ccc(-c2c(-c3ccccc3)ncc3cc(F)ccc23)cc1 do in these assays?
TDP1 cell noCPT: 18µM*; KB-V1 MDR tox: inactive; KB-3-1 tox: inactive; HT1080 IDH1KD tx: -28%; HT1080-NT tox: inconclusive; DT40 TDP1 CPT: 15µM*

What do the screens show for `Cc1ccn2c(=O)c(C(=O)NCCc3ccccc3)c(O)nc2c1`?
TDP1 cell noCPT: 23µM*; KB-V1 MDR tox: inconclusive; KB-3-1 tox: inactive; DT40 TDP1 CPT: inconclusive

How did CCCCN(C(=O)c1cc2c(s1)CCCCC2)c1c(N)n(CC(C)C)c(=O)[nH]c1=O do in these assays?
TDP1 cell noCPT: -3%; KB-V1 MDR tox: inactive; KB-3-1 tox: inactive; HT1080 IDH1KD tx: 3%; HT1080-NT tox: 2%; DT40 TDP1 CPT: -2%

Results for CCOC(=O)c1sc(NC(=O)C2CC(=O)N(c3ccccc3OC)C2)nc1C (configuration not stated) ?
TDP1 cell noCPT: 5%; KB-V1 MDR tox: inactive; KB-3-1 tox: inactive; HT1080 IDH1KD tx: 5%; HT1080-NT tox: -2%; DT40 TDP1 CPT: -19%

What do the screens show for `Cc1ccc(C(=O)N2CCN(c3cccc(Cl)c3)CC2)cc1C`?
TDP1 cell noCPT: 26µM*; KB-V1 MDR tox: inconclusive; KB-3-1 tox: inconclusive; HT1080 IDH1KD tx: inconclusive; HT1080-NT tox: inconclusive; DT40 TDP1 CPT: inconclusive

Results for Cc1ncc(CO)c2c1Oc1nc(-c3ccccc3)nc(SCC(=O)N3CCOCC3)c1C2 ?
TDP1 cell noCPT: 10µM*; KB-V1 MDR tox: inactive; KB-3-1 tox: inactive; HT1080 IDH1KD tx: -10%; HT1080-NT tox: -14%; DT40 TDP1 CPT: 18µM*

What do the screens show for `S=C(Nc1ccc(Nc2ccccc2)cc1)Nc1ccccn1`?
TDP1 cell noCPT: 6.5µM*; KB-V1 MDR tox: inactive; KB-3-1 tox: inconclusive; HT1080 IDH1KD tx: 16µM*; HT1080-NT tox: inconclusive; DT40 TDP1 CPT: 6.5µM*

What do the screens show for `O=C(c1cccc(F)c1)N1CCC2(CC1)CN(c1ccc(-c3ccccc3)cc1)C2`?
TDP1 cell noCPT: 15µM*; DT40 TDP1 CPT: inconclusive

Results for CCOc1ccc(NC(=O)Cn2nnc(-c3ccccc3F)n2)cc1 ?
TDP1 cell noCPT: inconclusive; KB-V1 MDR tox: inactive; KB-3-1 tox: inactive; HT1080 IDH1KD tx: -16%; HT1080-NT tox: 0%; DT40 TDP1 CPT: 21µM*

Results for O=C(c1cccc(Cl)c1)N(Cc1ccco1)C1CCS(=O)(=O)C1 (configuration not stated) ?
TDP1 cell noCPT: -4%; KB-V1 MDR tox: inactive; KB-3-1 tox: inactive; HT1080 IDH1KD tx: -7%; HT1080-NT tox: 7%; DT40 TDP1 CPT: -15%

How did CCn1c(-c2ccccc2F)nc2cc(NC(C)=O)cc(C(=O)N3CCC[C@H]3C(=O)OC)c21 do in these assays?
TDP1 cell noCPT: -3%; DT40 TDP1 CPT: 2%

What do the screens show for `c1ccc2c(c1)nc(N1CCOCC1)c1c3ccccc3[nH]c21`?
TDP1 cell noCPT: inconclusive; KB-V1 MDR tox: 21µM*; KB-3-1 tox: inactive; HT1080 IDH1KD tx: -1%; HT1080-NT tox: 9%; DT40 TDP1 CPT: inconclusive

Results for O=C(Nc1ccc(S(=O)(=O)N2CCCC2)cc1)c1ccc(CN2CCc3ccccc3C2)cc1 ?
TDP1 cell noCPT: 4.1µM*; KB-V1 MDR tox: inconclusive; KB-3-1 tox: inconclusive; HT1080 IDH1KD tx: inconclusive; HT1080-NT tox: -24%; DT40 TDP1 CPT: 8.2µM*

How did CCc1cccc(OCC(=O)Nc2ccc(S(=O)(=O)N3CCCC3)cc2)c1 do in these assays?
TDP1 cell noCPT: -12%; KB-V1 MDR tox: inactive; KB-3-1 tox: inactive; HT1080 IDH1KD tx: -14%; HT1080-NT tox: -4%; DT40 TDP1 CPT: inconclusive

What do the screens show for `O=C(CSc1nnc(COc2ccccc2)n1-c1ccccc1)c1cccs1`?
TDP1 cell noCPT: 21µM*; KB-V1 MDR tox: inactive; KB-3-1 tox: inactive; HT1080 IDH1KD tx: -25%; HT1080-NT tox: inconclusive; DT40 TDP1 CPT: 18µM*

Results for Cc1cc2oc(=O)cc(CN3CCCCCCC3)c2cc1Cl ?
TDP1 cell noCPT: inconclusive; KB-V1 MDR tox: inactive; KB-3-1 tox: inactive; HT1080 IDH1KD tx: 11%; HT1080-NT tox: 21%; DT40 TDP1 CPT: inconclusive

How did CCCn1c(N)c(Sc2ccccc2)c(=O)n(CCC)c1=O do in these assays?
TDP1 cell noCPT: 15µM*; KB-V1 MDR tox: 13µM*; KB-3-1 tox: inactive; HT1080 IDH1KD tx: -5%; HT1080-NT tox: 6%; DT40 TDP1 CPT: inconclusive

How did O=C(c1ccc2c(c1)OCO2)N(Cc1cc2ccc(F)cc2nc1N1CCC(O)CC1)CC1CCCO1 (configuration not stated) do in these assays?
TDP1 cell noCPT: inconclusive; DT40 TDP1 CPT: 5%[9.04 µM]

How did CCOC(=O)C1CCCN(C(=O)c2ccc(C(F)(F)F)nc2C)CC1 (configuration not stated) do in these assays?
TDP1 cell noCPT: -2%; KB-V1 MDR tox: inactive; KB-3-1 tox: inactive; HT1080 IDH1KD tx: 10%; HT1080-NT tox: -12%; DT40 TDP1 CPT: 11%

How did CCOc1cc(N2CCOCC2)c(OCC)cc1NC(C)C(=O)N1CCC(C)CC1 (configuration not stated) do in these assays?
TDP1 cell noCPT: 26µM*; KB-V1 MDR tox: inactive; KB-3-1 tox: inactive; HT1080 IDH1KD tx: 2%; HT1080-NT tox: 1%; DT40 TDP1 CPT: inconclusive

How did COc1ccccc1OC(C)C(=O)NCC1(N2CCOCC2)CCCCC1 (configuration not stated) do in these assays?
TDP1 cell noCPT: 18µM*; DT40 TDP1 CPT: 23µM*

Results for O=C1CCN(CCc2ccccc2)CCN1[C@H](CSc1ccc(Br)cc1)Cc1ccccc1 ?
TDP1 cell noCPT: 15µM*; KB-V1 MDR tox: inactive; KB-3-1 tox: inconclusive; HT1080 IDH1KD tx: -9%; HT1080-NT tox: -13%; DT40 TDP1 CPT: 16µM*

What do the screens show for `Cc1cccc(-c2cc(C(=O)Nc3ccc4c(c3)OCCO4)c3ccccc3n2)c1`?
TDP1 cell noCPT: 13µM*; KB-V1 MDR tox: inconclusive; KB-3-1 tox: inactive; HT1080 IDH1KD tx: 4%[9.24 µM]; HT1080-NT tox: -19%; DT40 TDP1 CPT: 29µM*

Results for Cc1ccc(S(=O)(=O)N2CCN(Cc3cc(=O)n4nc(-c5ccccc5Cl)sc4n3)CC2)cc1 ?
TDP1 cell noCPT: -17%; KB-V1 MDR tox: inactive; KB-3-1 tox: inactive; DT40 TDP1 CPT: -2%

What do the screens show for `Fc1cccc(Cc2c(-c3ccc(Cl)cc3)nc3ccc(Br)cn23)c1`?
TDP1 cell noCPT: 16µM*; KB-V1 MDR tox: inactive; KB-3-1 tox: inactive; HT1080 IDH1KD tx: 0%; HT1080-NT tox: 7%; DT40 TDP1 CPT: inconclusive

What do the screens show for `COc1ccc(CC2(C)OC(c3ccc([N+](=O)[O-])cc3)=NN2C(C)=O)cc1` (configuration not stated)?
TDP1 cell noCPT: inconclusive; KB-V1 MDR tox: inconclusive; KB-3-1 tox: inactive; HT1080 IDH1KD tx: -11%; HT1080-NT tox: -9%; DT40 TDP1 CPT: inconclusive

What do the screens show for `C=CCNC(=O)c1cc2c(=O)n3ccccc3nc2s1`?
TDP1 cell noCPT: 3%; KB-V1 MDR tox: inactive; KB-3-1 tox: inactive; HT1080 IDH1KD tx: -10%; HT1080-NT tox: -4%; DT40 TDP1 CPT: 1%

What do the screens show for `COc1ccc(-n2c(=O)c(CCC(=O)N3CCN(c4ccccc4O)CC3)nc3ccccc32)cc1`?
TDP1 cell noCPT: inconclusive; KB-V1 MDR tox: inconclusive; KB-3-1 tox: inactive; HT1080 IDH1KD tx: -8%; HT1080-NT tox: -2%; DT40 TDP1 CPT: 26µM*

Results for CCCN(CCC)CCCNc1ccc(C(=O)Nc2cccc(OC)c2)cc1[N+](=O)[O-] ?
TDP1 cell noCPT: inconclusive; KB-V1 MDR tox: inactive; KB-3-1 tox: inactive; HT1080 IDH1KD tx: 21µM*; HT1080-NT tox: inconclusive; DT40 TDP1 CPT: inconclusive

What do the screens show for `CSc1nnc(NC(=O)c2cc(=O)c3cc(C)c(C)cc3o2)s1`?
TDP1 cell noCPT: -1%; KB-V1 MDR tox: inconclusive; KB-3-1 tox: inactive; DT40 TDP1 CPT: 2%
